From PubChem BioAssay (Tox21)
Records with an inconclusive call do not appear. A call without a number means that no potency is given here. The source made the active and inactive calls. Calls come from the whole dose curve; as a rule, active = well fitted activation curve with a large enough effect in the repeat runs; inconclusive = weak or mixed curves; inactive = flat fitted curve, though single readings scatter.

test: A CellTox Green Cytotoxicity Assay to monitor cytotoxicity in HepG2 cells - 16 hour (AID 1224876); settings: CellTox Green fluorescence; series mostly up to 76.8 µM; note: nearly all actives have a fitted effect of over 45% in size
Text: National Center for Advancing Translational Sciences [NCATS]
NIH Chemical Genomics Center [NCGC]
U.S. Environmental Protection Agency [EPA]
National Institutes of Environmental Health Sciences [NIEHS]
National Toxicology Program [NTP]
Cell-based models are critical for drug discovery. Determining the natural cytotoxic effects resulting from test compounds is an essential research activity. A CellTox Green Cytotoxicity Assay to monitor cytotoxicity in real time of continues cell culture during 40 hours of the compound treatment was used to screen Tox21 10K library compounds in HepG2 cells. CellTox Green Cytotoxicity Assay is a nonlytic, homogeneous, biofluorescent method to measure cytotoxicity in cell culture after experimental manipulation. The assay system uses a proprietary asymmetric cyanine dye that is excluded from viable cells but preferentially stains the dead cell's DNA. […] Viable cells produce no appreciable increases in fluorescence. Therefore, the fluorescence signal produced by the binding interaction with dead cell DNA is proportional to cytotoxicity.
The mixture of HepG2 cell suspension and reagents were dispensed at 600cells/6 ul/well in 1536-well tissue culture treated black solid bottom plates using a Multidrop dispenser. After the assay plates were incubated at a 37 C/5% CO2 incubator for 5 hours, 23 nL of compounds dissolved in DMSO, positive and negative controls was transferred to the assay plate by a pintool work station. The plates were incubated at 37 C for 40 hours. The fluorescence intensity were measured at 0h, 8h, 16h, 24h, 32h and 40h time points using ViewLux plate reader during compound treatment.

With CO[C@H]1C=CO[C@@]2(C)Oc3c(C)c(O)c4c(O)c(c5c(c4c3C2=O)=NC2(CCN(CC(C)C)CC2)N=5)NC(=O)/C(C)=C\C=C/[C@H](C)[C@H](O)[C@@H](C)[C@@H](O)[C@@H](C)[C@H](OC(C)=O)[C@@H]1C as the compound, how does the Potency read?
The Potency was “inactive”.

Which Potency does the source give for C=CC(C)(C)CC(=O)OC here?
Its Potency is “inactive”.

With c1cc[c]([Bi]([c]2ccccc2)[c]2ccccc2)cc1 as the compound, how does the Potency read?
Its Potency is “inactive”.

Which Potency does the source give for O=C(O)c1ccc(CO)o1 here?
The Potency was “inactive”.

For CCc1cccc(N(C)C(N)=Nc2cccc3ccccc23)c1, which Potency is on record?
Its Potency is “inactive”.

With CCCCC(=O)O[C@]1(C(=O)CO)[C@@H](C)C[C@H]2[C@@H]3CCC4=CC(=O)C=C[C@]4(C)[C@@]3(F)[C@@H](O)C[C@@]21C as the compound, how does the Potency read?
Its Potency is “inactive”.

For O=C(O)c1snc(Cl)c1Cl, which Potency is on record?
The Potency was “inactive”.

For COC(=O)CC(=O)C(C)(C)C, which Potency is on record?
The Potency was “inactive”.

With CC#N as the compound, how does the Potency read?
The Potency was “inactive”.

With CCCCCCCCCCCC[N+](C)(C)CCCS(=O)(=O)[O-] as the compound, how does the Potency read?
The Potency was “inactive”.

With CCCOC(=O)c1ccc(N)cc1 as the compound, how does the Potency read?
Its Potency is “inactive”.

With CCCCCCCCSCCO as the compound, how does the Potency read?
The Potency was “inactive”.

For O=C1OCCN1/N=C/c1ccc([N+](=O)[O-])o1, which Potency is on record?
The Potency was “inactive”.

For CC(CCc1ccc2c(c1)OCO2)NN (stereo not given), which Potency is on record?
The Potency was “inactive”.

For CC1=NN(c2ccc(C(=O)O)cc2)C(=O)C1, which Potency is on record?
Its Potency is “inactive”.

With CC(=O)Oc1ccc(C(=C2CCCCC2)c2ccc(OC(C)=O)cc2)cc1 as the compound, how does the Potency read?
Its Potency is “inactive”.

With O=C(Nc1ccccc1)Nc1ccccc1 as the compound, how does the Potency read?
The Potency was “inactive”.

With CC(=O)CC(c1ccc([N+](=O)[O-])cc1)c1c(O)c2ccccc2oc1=O (stereo not given) as the compound, how does the Potency read?
Its Potency is “inactive”.

For CCCCC(=O)O[C@]1(C(=O)CO)CC[C@H]2[C@@H]3CCC4=CC(=O)CC[C@]4(C)[C@H]3[C@@H](O)C[C@@]21C, which Potency is on record?
Its Potency is “inactive”.

For CO[Si](C)(OC)OC, which Potency is on record?
Its Potency is “inactive”.

With Nc1nc(Cl)nc2c1ncn2[C@@H]1O[C@H](CO)[C@@H](O)[C@@H]1F as the compound, how does the Potency read?
Its Potency is “inactive”.

For C=CCOC(=O)/C=C\C(=O)OCC=C, which Potency is on record?
The Potency was “inactive”.

For CCOC(=O)N1CCC(n2c(=O)[nH]c3cc(Cl)ccc32)CC1, which Potency is on record?
The Potency was “inactive”.

With CCCCC(CC)C(=O)OCCOCCOCCOCCOC(=O)C(CC)CCCC (stereo not given) as the compound, how does the Potency read?
The Potency was “inactive”.

Which Potency does the source give for COc1ccc(C(=O)c2cccc(O)c2)c(OC)c1 here?
Its Potency is “inactive”.

With Cc1ccc(/C=N/n2c(-c3ccccc3)csc2=S)cc1 as the compound, how does the Potency read?
Its Potency is “inactive”.

With CCCCCCCC/C=C\CCCCCCCC(=O)OC(CO)CO as the compound, how does the Potency read?
The Potency was “inactive”.

Which Potency does the source give for CN(C)C(=O)Nc1ccc(Oc2ccc(Cl)cc2)cc1 here?
The Potency was “inactive”.

For CC(=O)Oc1ccc2c(c1)CC[C@@H]1[C@@H]2CC[C@]2(C)[C@@H](O)CC[C@@H]12, which Potency is on record?
The Potency was “inactive”.

With CO[C@H]1O[C@H](CO)[C@@H](O)[C@H](O)[C@H]1O as the compound, how does the Potency read?
The Potency was “inactive”.

For COCCOC(=O)C1=C(C)NC(C)=C(C(=O)OC/C=C/c2ccccc2)C1c1cccc([N+](=O)[O-])c1 (stereo not given), which Potency is on record?
Its Potency is “inactive”.

With CN1Cc2cc(C(=O)N3CCC(C4CCNCC4)CC3)ccc2N[C@@H](CC(=O)O)C1=O as the compound, how does the Potency read?
Its Potency is “inactive”.

With CCN(Cc1cccc(S(=O)(=O)O)c1)c1ccc(C(=C2C=CC(=[N+](CC)Cc3cccc(S(=O)(=O)[O-])c3)C=C2)c2ccccc2)cc1 as the compound, how does the Potency read?
The Potency was “inactive”.

Which Potency does the source give for C[Si](NC1CCCCC1)(NC1CCCCC1)NC1CCCCC1 here?
The Potency was “inactive”.

With O=C(C(=O)c1ccccc1)c1ccccc1 as the compound, how does the Potency read?
Its Potency is “inactive”.

For CCCCCCCCCCCC(=O)[O][Sn]([CH2]CCC)([CH2]CCC)[O]C(=O)CCCCCCCCCCC, which Potency is on record?
The Potency was “inactive”.

Which Potency does the source give for C/C=C/C=C/CCCCCCCO here?
Its Potency is “inactive”.

Which Potency does the source give for CCC(C(=O)OCCN(CC)CC)c1ccccc1 (stereo not given) here?
Its Potency is “inactive”.

For O=C(O)c1c(O)c(-c2ccccc2)nc2ccccc12, which Potency is on record?
The Potency was “inactive”.

With CC(CCO)CCc1ccccc1 (stereo not given) as the compound, how does the Potency read?
Its Potency is “inactive”.
